Assay outcomes: PubChem BioAssay, National Center for Advancing Translational Sciences (NCATS)
Only some compounds are listed: those with a hit (about 1.2% of all), similar ones and a draw of the others.
KCNH2 3.1 inh: qHTS for Inhibitors of KCHN2 3.1: Mutant qHTS; activity change, % (tested at about 1.8 µM); Potassium voltage-gated channel subfamily H member 2, brain isoform KCNH2 3.1 (human); 340,000 compounds, 0.95% hits; U2OS KCNH2 3.1, thallium flux FluxOr; stronger effect = lower value;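 active = maximum activity change below -70%; inconclusive = maximum activity change from -70% to -50%; inactive = maximum activity change above -50%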;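 also: thallium influx rate constant from kinetic fluorescence after stimulation buffer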
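Thallium flux via FluxOr fluorescence (Red40 quencher, 45 min loading) in U2OS cells virally expressing the KCNH2 3.1 isoform (1.77 x 10^8 /mL virus, overnight at 37 C). Rate constants from 2-min kinetic reads post-stimulation, normalised to positive and negative controls.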
Luc counter: Counterscreen for Luciferase (Kinase-Glo TM) Inhibition; Luciferin 4-monooxygenase (Photuris pensylvanica), Q27757; Kinase-Glo luciferase, ATP luminescence, 8 min; Potency, µM (doses to about 38.3 µM), for the others: at the highest dose activity change, negative = inhibition, actives largely listed as inhibitors; 200,000 compounds, 0.28% hits; AID 1379, 2008; active = well fitted inhibition curve with a large enough effect; inconclusive = small, poorly fitted or top-dose-only effect; also: potency is read from the fitted curve at half-maximal effect; nearly all actives have a fitted effect of over 60% in size
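Luminescence was the read-out, taken after 8-minute incubation at ambient temperature. Luciferase turned over luciferin with 10 uM ATP in imidazole pH 7.2 buffer containing KCl, MgCl2, Tween 20 and BSA.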
hERG WT inh: qHTS for Inhibitors of KCHN2 3.1: Wildtype qHTS. Voltage-gated inwardly rectifying potassium channel KCNH2 (Homo sapiens), Q12809. U2OS, BacMam KCNH2, thallium flux FluxOr; stronger effect = lower value. activity change, % at 1.84 µM. 340,000 compounds, 0.37% hits. AID 720551, 2013;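 active = maximum activity change below -70%; inconclusive = maximum activity change between -70% and -50%; inactive = maximum activity change above -50%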
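U2OS cells transduced with wild-type KCNH2 virus are loaded with FluxOr dye for 45 min, and thallium flux is measured in kinetic reads before and after stimulation buffer. Rate constants are normalized to DMSO controls.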
Numbers without * were called inactive; ? = inconclusive; nt = no result given; [ ] = dose if it differs, or a comment. % is scaled to controls: 0 for no effect and ±100 for the full control effect.

SMILES | KCNH2 3.1 inh | Luc counter | hERG WT inh
O=C(Nc1ncc(Cc2ccc(SC(F)F)cc2)s1)c1ccc(OC(F)F)cc1 | -82* | 0% | 4
O=C(Nc1nc(-c2ccccc2)cs1)c1ccc2c(c1)S(=O)(=O)c1ccccc1C2=O | -31 | -1% | 2
COc1ccc(-c2cccc(-c3cc(=O)oc4cc(OC)cc(OC)c34)c2)cc1 | ? | nt | 5
CC(=O)Nc1ccc(OCC(O)CN2CCN(c3cccc(Cl)c3)CC2)cc1 (configuration not stated) | 0 | -3% | 9
COC(=O)c1ccccc1N/C=C/C(=O)c1ccc(Br)cc1 | -5 | -6% | 2
COc1ccc(C)cc1S(=O)(=O)N(CC(=O)NC1CCCC1)c1ccc(F)cc1 | 12 | nt | 2
CCCCCC(=O)CC[C@@H]1[C@@H](C/C=C\CCCC(=O)O)[C@@H](O)C[C@H]1O | nt | 2% | nt
CCC(C)c1ccc(NC(=S)NCc2cccnc2)cc1 (configuration not stated) | -94* | 5% | 1
COc1ccc(C(=O)N/C(=C\c2ccco2)C(=O)NCCCn2ccnc2)cc1 | -27 | -3% | -13
CCC(C)(C)n1nnnc1C(c1ccc2ncccc2c1)N1CCN(c2nc3ccccc3s2)CC1 (configuration not stated) | -90* | 4% | 0
O=C(NCCc1ccccc1)C1CCCN(S(=O)(=O)c2cccnc2)C1 (configuration not stated) | 12 | -2% | -254*
CC(/C=N/NC(=O)CN1CCN(Cc2ccc(Cl)cc2)CC1)=C\c1ccco1 | -74* | -1% | -29
O=C(CN1CCN(c2ccc(F)cc2)CC1)NCc1ccc(F)cc1 | -8 | nt | -6
Fc1cccc(Cc2noc(CN3CCSCC3)n2)c1 | 6 | nt | -36
c1ccc2[nH]c(-c3ccnc4ccccc34)nc2c1 | 0 | 0% | 17
C[C@@H](O)CCC[C@H](O)/C=C/[C@@H]1[C@@H](C/C=C\CCCC(=O)O)[C@@H](O)C[C@H]1O | nt | 0% | nt
COc1ccc(CN2CCC(N(CCc3ccccc3)Cc3ccccc3)CC2)c(OC)c1 | -107* | nt | -72*
COc1ccc(NC(=O)CN2CCCCC2)cc1 | -28 | -1% | -3
NC(=O)C1CCN(CC(O)COc2ccc(-c3ccccc3)cc2)CC1 (configuration not stated) | -86* | nt | 15
CCCCNc1c(-c2ccc(SC(C)CC)c(OC)c2)nc2ccc(Cl)cn12 (configuration not stated) | -5 | nt | -238*
CCC(=O)Nc1ccc(C(=O)CSc2nnc(-c3ccc(NS(=O)(=O)CC)cc3)o2)cc1OC | 8 | nt | -92*
NC(=O)NCc1ccc(Cl)cc1 | -80* | -4% | -21
CC(C)(C)n1cnc2cc(NCc3ccc(Br)cc3)ccc21 | -96* | nt | 23
Cc1nc2cccc(C(=O)Oc3ccc([N+](=O)[O-])cc3)c2o1 | -8 | -1% | 7
COc1ccc(C(C)=O)cc1COC(=O)CCNS(=O)(=O)c1ccc(C)c(C)c1 | 0 | nt | -3
SMILES | KCNH2 3.1 inh | Luc counter | hERG WT inh
CCOC(=O)C1(C#N)C(=O)CSC1=Nc1ccccc1Cl (configuration not stated) | 0 | nt | -9
C[C@@H]1CN([C@H](C)CO)C(=O)CCCn2nncc2CO[C@H]1CN(C)S(C)(=O)=O | -12 | nt | -7
CCc1cc2c3c(c(=O)oc2cc1OCC(=O)OC)CCCC3 | -100* | nt | 0
CNc1nc(Cl)c(SC)c(NC2CCCCC2)n1 | nt | 0% | -13
O=C(Cc1ccc(Cl)c(Cl)c1)NC1CCCCCC1 | -3 | nt | 2
COc1ccc2c(Cl)cc(NC(=O)Nc3c(C)cccc3C)nc2c1 | 9 | nt | 12
CCC(C)(C)C(=O)Nc1cc([N+](=O)[O-])ccc1Cl | 12 | -1% | -3
O=C(c1ccc([N+](=O)[O-])cc1)N1CCN(C(=O)C2CCCCC2)CC1 | -71* | nt | 0
COC(=O)C[C@@H]1C[C@@H]2c3cc(NS(=O)(=O)c4ccc(F)cc4)ccc3O[C@@H]2[C@@H](CO)O1 | 4 | nt | -3
CCOc1ccc(Cc2nnc(SCC(=O)Nc3ccc(C(C)=O)cc3)[nH]c2=O)cc1 | -4 | nt | 9
COc1ccc(C(=O)NC(=S)Nc2ccc3[nH]c(=O)[nH]c3c2)c(OC)c1 | 14 | nt | 5
CCC(=O)N1c2ccc(S(=O)(=O)N3CCN(CC)CC3)cc2CC1C (configuration not stated) | 4 | nt | 0
CCC(CC)Nc1ccc(C(CC(N)=O)NC(=O)c2ccccc2)cc1[N+](=O)[O-] (configuration not stated) | 4 | nt | -3
Cc1cccc(C(=O)n2c(=S)nc3ccccn32)c1 | 13 | 14µM* | 4
Cc1c(C(=O)Nc2ccncc2)oc2ccccc12 | -6 | -13% | -11
Nc1ccccc1Nc1c(F)c(F)nc(F)c1Cl | -72* | nt | 2
Cc1cc(C)n2nc(C(=O)Nc3ccc4c(c3)OCO4)nc2n1 | -5 | ? | -1
CCCNC(=O)C(Cc1cccc(C#N)c1)NC(=O)c1ccc(C#N)cc1 (configuration not stated) | -15 | nt | 22
Cc1cc(NC(=O)Cn2nc(C(=O)O)c3ccccc3c2=O)c([N+](=O)[O-])cc1C | 0 | nt | 1
CC(=O)Nc1ccc(OC(=O)c2cccs2)cc1 | -93* | 2% | -7
COc1cccc(C(=O)Nc2ccc(NC(=O)c3ccco3)c(Cl)c2)c1 | 5 | ? | -4
COc1ccc(N=C2C(=S)N(c3ccc(OC)cc3)C(=NS(=O)(=O)c3ccccc3)N2c2ccccc2)cc1 | 30 | nt | -4
O=C(CN1CCN(Cc2ccc(F)cc2)CC1)Nc1nc2ccccc2s1 | -74* | nt | -16
CCC(CC)c1nnc(NC(=O)c2nc3nc(C)cc(C)n3n2)s1 | -110* | 2% | 4
Cc1ccccc1C(=O)Nc1cccc(NC(=O)c2cccnc2)c1 | -12 | nt | -78*
SMILES | KCNH2 3.1 inh | Luc counter | hERG WT inh
COc1cccc(OC)c1OCCCCN1CCC(Cc2ccccc2)CC1 | -71* | -1% | -8
Oc1ccc(N=Nc2ccc3c(c2)OCCO3)c(O)c1 | -21 | nt | -73*
Clc1ccc(OCCCN2CCCC2)cc1Cl | -32 | 15% | 21
CCOC(=O)C1(CCOC)CCN(Cc2cccc(OCc3ccccc3)c2)CC1 | 5 | nt | 0
CCOC(=O)c1nc(C)nc(Sc2n[nH]c(-c3ccc(C(C)(C)C)cc3)n2)c1C | -25 | nt | 3
CSc1ncnc2c1ncn2CCCNCCCc1ccccc1 | 0 | nt | 3
